Results filed as inconclusive are left out. Entries that show only a call come without a potency. Active and inactive are the calls of the source. Calls follow the shape of the dose curve; as a rule, active = well fitted cell-killing curve with a large enough effect; inconclusive = small, poorly fitted or top-dose-only effect; inactive = flat fitted curve, though single readings scatter. Peptide text beside a SMILES is read from it. * marks the point of attachment. Hexanoyl = CCCCCC(=O)*
Potency is read from the fitted curve at half-maximal effect.

This experiment in a line: HPAF-II Cancer Cell Toxicity qHTS against the NCATS CANVASS Library (AID 1347346). Also: nearly all actives have a fitted effect of over 55% in size. The conditions noted are these: HPAF-II viability, CellTiter-Glo ATP luminescence, 72 h; series mostly up to 38.3 µM. The source says:
Natural products and their derivatives continue to be wellsprings of nascent therapeutic potential. However, many laboratories have limited resources for biological evaluation, leaving their previously isolated or synthesized compounds largely or completely untested. To address this issue, the Canvass library of natural products was assembled (https://tripod.nih.gov/canvass), in collaboration with academic and industry researchers, for quantitative high-throughput screening (qHTS) across a diverse set of cell-based and biochemical assays. The pure (>85% purity by liquid chromatography/mass spectrometry [LC/MS]) Canvass library of 346 natural products were submitted by 45 academic laboratories and companies around the world. We collected pure natural products to circumvent deconvolution and structure elucidation due to time and resource limitations. The library was formatted into 1536-well plates and evaluated in 50 qHTS (in an 11-pnt concentration series) bioassays with broad scope of disease-relevant mechanisms. The resulting data set from 50 different assays was then systematically analyzed to identify overall trends and specific natural products with interesting biological activities. Reported herein are the results of each individual qHTS and their corresponding assay protocol. National Center for Advancing Translational Sciences (NCATS), Rockville, MD National Institute of Health (NIH), Bethesda, Maryland
Cancer Cell Toxicity protocol for cell lines COV-362, OV-KATE, OV-SAHO, UWB1.289, UWB1.289-WTBRCA1, HEK-293, HPAF-II, Panc-1005, SW1088, or U-118MG. 1.#In a 1536 well, white solid bottom tissue culture plates (Corning 7494), corresponding cells (COV-362, OV-KATE, OV-SAHO, UWB1.289, UWB1.289-WTBRCA1, HEK-293, HPAF-II, Panc-1005, SW1088, or U-118MG) were dispensed in each well at a final concentration of 1000 cells / well (6uL volume) using the Multidrop Combi (Thermo Fisher Scientific) dispenser. 2.#The plates were incubated for 4 hours at 37 degrees C/5% CO2/95% Rh. 3.#Compounds were pin transferred (~23nL volume) via Wako Pin-tool (Wako Automation, Richmond VA) equipped with a 1536 pin head. The assay plates were treated with compounds in an 11-pnt concentration series with a final concentration range of […] to 85uM. 4.#Bortezomib was used as a single dose control (0.5mM column 4, rows 1 - 32) at a final concentration of 1.9uM and as a 16pnt titration (1mM; 1:2 dilution; 16-points; n = 2; column 3, rows 1 - 32) with final concentration range of 0.1nM - 3.8uM. 5.#The assay plates were incubated for 72 hours at 37 degrees C/5% CO2/95% Rh. 6.#3uL CellTiter-Glo detection reagent was then added to the plates (columns 2 - 48, rows 1 - 32) and incubated at room temperature for additional 15min. 7.#Luminescence signal was acquired via the ViewLux plate reader (PerkinElmer) using a clear filter, 2 second exposure and 2x binning settings.
`C[C@@]12C[C@@H](C[C@@H]3C(=O)O[C@@H](c4ccoc4)[C@H](OC(=O)c4ccccc4)[C@@H]31)OC2=O`: the Potency result was “inactive”.
In the case of `CN1CC[C@@]23c4ccccc4N[C@@H]1[C@@]21CCN(C)[C@@H]3Nc2ccccc21` it was “inactive”; in that of `O=c1cc(-c2ccc(O)cc2)oc2cc(O)c([C@@H]3OC(CO)[C@H](O)[C@@H](O)[C@H]3O)c(O)c12` (stereo not given in full), “inactive”; in that of `C/C(=C\[C@H](C)C(=O)CCCC1CC(=O)NC(=O)C1)[C@@H]1OC(=O)/C=C/CC/C=C/[C@H](O)[C@@H](O)[C@@H]1C`, 1.33 µM (active).
As for `COC(=O)[C@]1([C@H]2CCC(=O)O2)CC(=O)c2c(O)cc(C)cc2O1`, the entry is “inactive”.
Consider `O=C1c2c(O)cc(O)cc2OC(c2ccc(O)cc2)C1O` (stereo not given), for which the Potency entry was “inactive”.
Turning to `COC(=O)c1cc2cc3c(c(O)c2c(=O)o1)OC1(CC3)CC2=C(O1)C(=O)c1c(O)c(OC)cc(OC)c1C2=O` (stereo not given), the Potency was 18.8 µM (active).
As for `CCCCCC(=O)N[C@@H](CC(C)C)C(=O)N[C@H](C=O)CCC(=O)O` (Hexanoyl-Leu-Glu-aldehyde), the entry is “inactive”; as for `CN1CC[C@]23c4ccccc4N[C@H]1[C@]21CCN(C)[C@H]3Nc2ccccc21`, “inactive”.
In the case of `C/C=C(/C)c1c(Cl)c(OC)c(C)c2c1Oc1c(Cl)c(O)c(Cl)c(C)c1C(=O)O2` it was 13.3 µM (active); in that of `COc1cc(/C=C/C(=O)OC[C@@H](Cc2ccc(O)c(OC)c2)[C@@H](COC(=O)/C=C/c2ccc(O)c(OC)c2)Cc2ccc(O)c(OC)c2)ccc1O`, 8.41 µM (active); in that of `C/C=C(/CO)C(=O)O[C@@H]1[C@H](O)[C@@H](C(=O)OC)O[C@@H]2C[C@H]3OC(n4cnc5c(N)ncnc54)[C@H](OC)[C@H]3O[C@@]12O` (stereo not given in full), “inactive”.
For `CC(C)=CCC[C@]1(C)[C@H]2CC(=O)[C@@]3(CO3)[C@@H]1C2`, the Potency entry was “inactive”.
In the case of `C=C[C@]1(C)CC[C@@H]([C@H](C)C(=O)/C=C/C(C)(C)O)O1`, the Potency result was “inactive”.
As for `C/C(=C\[C@@H](C)CC/C=C/CC/C=C/C(=O)O)[C@H](O)[C@H](C)C(=O)CCCC1CC(=O)NC(=O)C1`, the figure is 6.68 µM (active); as for `COC1C(C)OC(OCC23C[C@@H]4[C@H](C)CC[C@H]4C4(C=O)CC2C=C(C(C)C)C34C(=O)O)[C@@H](O)[C@H]1O` (stereo not given in full), “inactive”; as for `C/C(=C\[C@H](C)C(=O)/C=C/CC1CC(=O)NC(=O)C1)[C@@H]1OC(=O)CCCC/C=C/[C@H](O)[C@@H](O)[C@@H]1C`, 18.8 µM (active).
As for `COc1cc2ccc(=O)oc2c(O)c1O[C@@H]1O[C@H](CO)[C@@H](O)[C@H](O)[C@H]1O`, the entry is “inactive”; as for `C/C=C1/CN2C3CC1C1C=CC(=O)N4c5ccccc5[C@@]3(C[C@@H]2C2=C[C@H]3C5CC6N(CC[C@@]67c6ccccc6N(C2=O)[C@@H]37)C/C5=C/C)[C@H]14` (stereo not given in full), 5.95 µM (active); as for `C=CC(C)(C)C(=O)[C@@H](C)[C@@H]1CC[C@@](C)(C=C)O1`, “inactive”.
For the compound `C[C@@]1(CCC(=O)Nc2c(O)ccc(C(=O)O)c2O)C(=O)C=C[C@]23C[C@H]4C[C@H](O[C@@]4(C)C2)C31` (stereo not given in full), the Potency entry is “inactive”.
In the case of `O[C@H]1c2ccccc2-c2c3c(cc4c2[C@@H]1NCC4)OCO3` it was 18.8 µM (active).
On to `C=C1[C@@]2(C)CC3C4(C)CCC(O)C(C)(C)C4CCC3(C)[C@]1(C(=O)OC)C(=O)C(C)(O)C2=O` (stereo not given in full), for which the Potency entry is “inactive”.
Turning to `CC(=O)Oc1cc2c(c(OC(C)=O)c1C1CCc3cc(Cl)c(Cl)n31)C(=O)n1c-2cc(Cl)c1Cl` (stereo not given), the Potency is 10.6 µM (active).
For the compound `O=C1CCC(=O)N(O)CCCCCNC(=O)CCC(=O)N(O)CCCCCNC(=O)CCC(=O)N(O)CCCCCN1`, the Potency is 7.49 µM (active).
As for `CC(C)[C@@H]1CC(=O)c2coc3c2[C@H]1C[C@@H](C)C3=O`, the Potency result was “inactive”.
Consider `C=C[C@@]1(C)CC[C@@H]([C@H](C)C(C)=O)O1`, for which the Potency result is “inactive”.
As for `C=C(Cl)[C@](Cl)(CBr)CC[C@@H](Br)C(C)(C)Cl`, the figure is 6.68 µM (active); as for `C/C=C/C(=O)C1(O)CC2CC(C(=O)O)CC(C)C2C1C1=C2C(=O)NC(=O)C2=C(CCCCC)C(C)O1` (stereo not given), 18.8 µM (active).
As to `CC[C@H]1[C@@H](C)[C@@H](c2cc(OC)c(OC)cc2OC)[C@H](C)[C@@H](c2cc(OC)c(OC)cc2OC)[C@@]12C=C(OC)C(=O)C=C2OC`, the Potency was 21.1 µM (active).
In the case of `CO[C@@H](C[C@@H](C)[C@@H](O)/C=C/C=C/CNC(=O)C(C)(C)[C@H](O)\C(C)=C/C=C\C=C\Cc1cnco1)[C@]1(O)[C@@H](C)C(=O)N(C)[C@@]12COC2=O`, the Potency result was “inactive”.
As for `C=C[C@]1(C)CC[C@@H]([C@H](C)C(=O)CC=C(C)C)O1`, the entry is “inactive”.
`CC(=O)c1c(C)cc2c(c1O)C(=O)c1c(O)cc(O)cc1C2=O`: the Potency entry is “inactive”.
Turning to `C/C(=C\[C@@H](C)CC/C=C/CC/C=C/C(=O)O)[C@@H](O)[C@H](C)C(=O)CCCC1CC(=O)NC(=O)C1`, the Potency result was “inactive”.
As for `CCC(=O)N[C@@H](C[C@H](C)C(Cl)(Cl)Cl)C(=O)N1C(=O)C=C(OC)[C@@H]1C[C@H](C)CCl`, the figure is 16.8 µM (active); as for `CC(C)=CC[C@H]1C[C@@]2(CC=C(C)C)C(=O)[C@](CC=C(C)C)(C(=O)C(C(=O)c3ccccc3)=C2O)C1(C)C`, 6.68 µM (active).
For the compound `COC(=O)[C@@]12Oc3cccc(O)c3C(O)=C1C(=O)C[C@H](C)[C@H]2O`, the Potency entry was “inactive”.
As for `CC(C)C[C@@H]1c2c(O)c(C=O)c(O)c(C=O)c2O[C@]2(C)C=C[C@@H](C(C)C)C[C@H]12`, the entry is “inactive”; as for `O=Cc1ccc2n1C[C@]1(C[C@H](O)[C@@H](CO)O1)OC2`, “inactive”; as for `COc1ccc([C@@H]2c3cc4c(cc3C(=O)C(C)C2C)OCO4)cc1OC` (stereo not given in full), “inactive”.

For the origin of these results see PubChem BioAssay (NCATS).
